Here are results for 1 sequence from PMC7862700, “An all-to-all approach to the identification of sequence-specific readers for epigenetic DNA modifications on cytosine”.

Holding throughout (assay): DAPPL (digital affinity profiling via proximity ligation, sequencing); 10 mM Tris-HCl pH 7.5, 50 mM NaCl, 1 mM DTT, 4% glycerol, room temperature, 30 min; GST-TFs on glutathione beads, 16-mer random dsDNA library, 0.1% formaldehyde crosslink after washing; high values mean tight binding
In one assay the target is T1, FEV (Homo sapiens, UniProt Q99581 1-238).
T1 sequence: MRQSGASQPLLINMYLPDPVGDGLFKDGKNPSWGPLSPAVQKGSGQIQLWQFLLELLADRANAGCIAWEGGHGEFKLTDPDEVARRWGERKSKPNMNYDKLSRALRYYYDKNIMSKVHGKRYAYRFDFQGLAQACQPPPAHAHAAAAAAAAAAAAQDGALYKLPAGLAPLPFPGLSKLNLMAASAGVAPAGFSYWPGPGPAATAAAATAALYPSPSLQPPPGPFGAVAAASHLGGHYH
The settings on record: protein: recombinant; tags: N-terminal GST; dsDNA, one strand shown. Summed up:
(§1)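 Human transcription factors carrying a GST fusion were produced in yeast, bound to glutathione beads, tagged with DNA barcodes and pooled together with a tag-only sample. Each pool was held with 200 nmole of a random double-stranded 16-mer DNA library in Tris/NaCl/DTT/glycerol buffer for 30 min at room temperature, then washed, crosslinked in 0.1% formaldehyde, proximity-ligated with BsaI/T4 ligase (1 h, 37 °C), PCR-amplified and sequenced on an Illumina NextSeq500. Binding signal is the read frequency of each hexamer for a given factor divided by its frequency in the tag-only sample.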

The next assay deals with ETV5 (Homo sapiens, UniProt P41161 1-510). The settings on record: protein: recombinant; tags: N-terminal GST; dsDNA, one strand shown. Summed up: as §1
Sequence of ETV5 (P41161 whole entry): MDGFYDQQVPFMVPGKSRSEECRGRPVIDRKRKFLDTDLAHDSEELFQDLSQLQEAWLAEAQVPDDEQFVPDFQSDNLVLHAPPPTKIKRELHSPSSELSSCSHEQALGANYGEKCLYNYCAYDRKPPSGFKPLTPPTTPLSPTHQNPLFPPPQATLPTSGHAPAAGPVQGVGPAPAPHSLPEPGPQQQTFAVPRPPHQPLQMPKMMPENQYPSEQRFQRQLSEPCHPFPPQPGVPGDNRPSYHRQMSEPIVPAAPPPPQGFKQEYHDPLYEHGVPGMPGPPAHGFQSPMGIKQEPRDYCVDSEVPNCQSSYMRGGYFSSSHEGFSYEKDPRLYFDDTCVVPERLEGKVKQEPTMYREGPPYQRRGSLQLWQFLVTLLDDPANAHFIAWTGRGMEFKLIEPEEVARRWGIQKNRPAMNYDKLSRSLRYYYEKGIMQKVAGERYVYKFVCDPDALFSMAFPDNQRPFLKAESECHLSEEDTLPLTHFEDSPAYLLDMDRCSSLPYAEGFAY
The next assay has as its target HSF1 (Homo sapiens, UniProt Q00613 1-529). Conditions: protein: recombinant; tags: N-terminal GST; chain copies: 3; dsDNA, one strand shown. Summed up: as §1
The next assay concerns the target T2, SPIC (Homo sapiens, UniProt Q8N5J4 1-248).
T2 sequence: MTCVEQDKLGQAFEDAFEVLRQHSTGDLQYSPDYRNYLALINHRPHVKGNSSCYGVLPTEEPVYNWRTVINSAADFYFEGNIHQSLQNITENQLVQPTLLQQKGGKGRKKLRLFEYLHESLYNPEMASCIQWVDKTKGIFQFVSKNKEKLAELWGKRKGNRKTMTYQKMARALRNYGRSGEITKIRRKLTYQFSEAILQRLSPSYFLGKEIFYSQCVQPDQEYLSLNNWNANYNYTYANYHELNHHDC
The settings on record: protein: recombinant; tags: N-terminal GST; dsDNA, one strand shown. Summed up:
as §1

Another assay deals with ELF4 (Homo sapiens, UniProt Q99607 1-663). The settings on record: protein: recombinant; tags: N-terminal GST; dsDNA, one strand shown. The method, boiled down: as §1
Sequence of ELF4 (Q99607 whole entry): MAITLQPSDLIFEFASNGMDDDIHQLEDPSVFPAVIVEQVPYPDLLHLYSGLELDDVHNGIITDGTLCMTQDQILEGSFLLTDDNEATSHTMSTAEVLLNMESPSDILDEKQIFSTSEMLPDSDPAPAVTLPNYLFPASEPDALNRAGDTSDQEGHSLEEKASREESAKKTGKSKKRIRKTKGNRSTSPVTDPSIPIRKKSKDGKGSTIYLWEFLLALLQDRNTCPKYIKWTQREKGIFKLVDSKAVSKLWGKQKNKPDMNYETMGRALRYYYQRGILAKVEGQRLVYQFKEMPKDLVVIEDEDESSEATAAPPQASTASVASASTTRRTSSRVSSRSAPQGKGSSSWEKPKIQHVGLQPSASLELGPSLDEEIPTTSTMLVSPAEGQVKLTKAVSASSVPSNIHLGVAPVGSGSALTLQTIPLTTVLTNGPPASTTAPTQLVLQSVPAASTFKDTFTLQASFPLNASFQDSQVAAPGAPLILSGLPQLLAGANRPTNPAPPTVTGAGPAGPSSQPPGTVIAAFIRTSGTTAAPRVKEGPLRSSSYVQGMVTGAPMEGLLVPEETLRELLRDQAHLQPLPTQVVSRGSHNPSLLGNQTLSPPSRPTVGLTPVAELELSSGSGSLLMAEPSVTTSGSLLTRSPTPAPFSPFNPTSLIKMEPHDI
A further assay has as its target T3, ELK4 (Homo sapiens, UniProt P28324-2 1-405).
T3 sequence: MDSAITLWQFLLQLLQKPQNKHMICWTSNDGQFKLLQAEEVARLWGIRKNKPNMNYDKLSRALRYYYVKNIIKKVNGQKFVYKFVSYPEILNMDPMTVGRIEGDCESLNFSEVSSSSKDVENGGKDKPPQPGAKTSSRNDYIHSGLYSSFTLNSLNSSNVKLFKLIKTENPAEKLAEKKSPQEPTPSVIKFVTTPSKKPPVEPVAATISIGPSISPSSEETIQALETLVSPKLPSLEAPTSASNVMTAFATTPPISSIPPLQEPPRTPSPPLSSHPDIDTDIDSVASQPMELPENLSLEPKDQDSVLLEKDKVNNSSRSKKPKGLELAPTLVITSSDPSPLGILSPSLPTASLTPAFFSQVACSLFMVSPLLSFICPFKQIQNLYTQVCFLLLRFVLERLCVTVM
The settings on record: protein: recombinant; tags: N-terminal GST; dsDNA, one strand shown. The method, boiled down: as §1

The target in a further assay is T4, ETV2 (Homo sapiens, UniProt O00321 1-342).
T4 sequence: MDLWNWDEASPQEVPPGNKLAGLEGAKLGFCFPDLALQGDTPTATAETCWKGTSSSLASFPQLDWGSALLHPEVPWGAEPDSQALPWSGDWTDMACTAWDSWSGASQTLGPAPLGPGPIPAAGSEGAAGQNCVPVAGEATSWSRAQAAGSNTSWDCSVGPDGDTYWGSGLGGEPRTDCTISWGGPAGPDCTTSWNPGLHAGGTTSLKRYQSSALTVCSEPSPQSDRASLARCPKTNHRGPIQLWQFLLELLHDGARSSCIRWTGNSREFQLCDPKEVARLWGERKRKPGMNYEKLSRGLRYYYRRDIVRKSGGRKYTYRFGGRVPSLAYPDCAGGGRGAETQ
Conditions: protein: recombinant; tags: N-terminal GST; dsDNA, one strand shown. Summed up: as §1

Another assay has as its target T5, ELF3 (Homo sapiens, UniProt P78545 1-371).
T5 sequence: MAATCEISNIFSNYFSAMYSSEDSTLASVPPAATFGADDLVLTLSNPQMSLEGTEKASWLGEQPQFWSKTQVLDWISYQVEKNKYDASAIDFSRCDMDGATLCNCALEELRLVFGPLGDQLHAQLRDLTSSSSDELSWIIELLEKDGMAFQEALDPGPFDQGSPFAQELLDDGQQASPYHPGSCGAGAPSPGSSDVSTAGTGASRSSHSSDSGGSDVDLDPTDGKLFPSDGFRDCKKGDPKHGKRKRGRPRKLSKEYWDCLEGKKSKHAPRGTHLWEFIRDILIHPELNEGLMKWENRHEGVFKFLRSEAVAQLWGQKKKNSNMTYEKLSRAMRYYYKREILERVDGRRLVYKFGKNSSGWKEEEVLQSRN
Conditions: protein: recombinant; tags: N-terminal GST; dsDNA, one strand shown. The method, boiled down: as §1

A further assay concerns the target CRX (Homo sapiens, UniProt O43186 1-299). Conditions: protein: recombinant; tags: N-terminal GST; dsDNA, one strand shown. Summed up:
as §1

For another assay, the target named is ETV1 (Homo sapiens, UniProt P50549 1-477). The settings on record: protein: recombinant; tags: N-terminal GST; dsDNA, one strand shown. The method, boiled down: as §1
Sequence of ETV1 (P50549 whole entry): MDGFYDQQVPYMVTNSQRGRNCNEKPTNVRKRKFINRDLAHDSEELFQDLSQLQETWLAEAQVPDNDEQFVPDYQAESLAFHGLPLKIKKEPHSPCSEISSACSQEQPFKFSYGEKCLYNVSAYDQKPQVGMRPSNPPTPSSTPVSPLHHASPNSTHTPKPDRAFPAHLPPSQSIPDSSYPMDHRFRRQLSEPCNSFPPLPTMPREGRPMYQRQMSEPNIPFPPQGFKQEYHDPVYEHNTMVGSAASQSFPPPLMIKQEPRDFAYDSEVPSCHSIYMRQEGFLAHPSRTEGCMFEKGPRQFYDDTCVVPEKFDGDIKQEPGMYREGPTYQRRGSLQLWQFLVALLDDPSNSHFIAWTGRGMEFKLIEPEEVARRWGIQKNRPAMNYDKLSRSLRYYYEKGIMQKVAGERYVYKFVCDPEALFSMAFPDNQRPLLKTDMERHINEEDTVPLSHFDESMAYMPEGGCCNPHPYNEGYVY
The target of the next assay is T6, ERF (Homo sapiens, UniProt P50548 1-548).
T6 sequence: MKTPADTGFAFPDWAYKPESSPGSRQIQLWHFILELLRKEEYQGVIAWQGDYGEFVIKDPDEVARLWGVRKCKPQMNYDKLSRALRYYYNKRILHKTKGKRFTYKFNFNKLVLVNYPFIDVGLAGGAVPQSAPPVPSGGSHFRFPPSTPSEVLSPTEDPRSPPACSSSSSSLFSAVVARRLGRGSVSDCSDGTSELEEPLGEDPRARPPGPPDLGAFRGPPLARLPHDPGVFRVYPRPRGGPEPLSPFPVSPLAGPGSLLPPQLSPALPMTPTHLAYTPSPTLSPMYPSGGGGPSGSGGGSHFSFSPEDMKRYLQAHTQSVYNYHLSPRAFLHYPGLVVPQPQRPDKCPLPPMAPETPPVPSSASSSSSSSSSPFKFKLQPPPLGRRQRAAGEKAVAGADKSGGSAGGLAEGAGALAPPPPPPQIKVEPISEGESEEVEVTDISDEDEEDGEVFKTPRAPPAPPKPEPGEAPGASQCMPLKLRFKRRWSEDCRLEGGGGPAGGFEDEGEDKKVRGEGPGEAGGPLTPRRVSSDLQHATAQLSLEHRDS
The settings on record: protein: recombinant; tags: N-terminal GST; dsDNA, one strand shown. The method, boiled down:
as §1

The target of a further assay is T7, ETV3L (Homo sapiens, UniProt Q6ZN32 1-361).
T7 sequence: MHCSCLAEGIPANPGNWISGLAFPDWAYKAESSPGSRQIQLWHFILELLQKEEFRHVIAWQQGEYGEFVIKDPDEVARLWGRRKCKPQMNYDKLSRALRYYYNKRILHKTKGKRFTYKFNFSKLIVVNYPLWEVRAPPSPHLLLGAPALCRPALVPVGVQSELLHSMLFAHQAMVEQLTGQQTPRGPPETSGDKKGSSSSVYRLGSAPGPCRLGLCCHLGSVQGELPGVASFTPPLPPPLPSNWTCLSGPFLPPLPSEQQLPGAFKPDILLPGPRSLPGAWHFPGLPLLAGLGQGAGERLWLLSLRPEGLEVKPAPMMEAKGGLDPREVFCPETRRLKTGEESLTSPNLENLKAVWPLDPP
The settings on record: protein: recombinant; tags: N-terminal GST; dsDNA, one strand shown. The method, boiled down:
as §1

Another assay addresses T8, ETS2 (Homo sapiens, UniProt P15036 1-469).
T8 sequence: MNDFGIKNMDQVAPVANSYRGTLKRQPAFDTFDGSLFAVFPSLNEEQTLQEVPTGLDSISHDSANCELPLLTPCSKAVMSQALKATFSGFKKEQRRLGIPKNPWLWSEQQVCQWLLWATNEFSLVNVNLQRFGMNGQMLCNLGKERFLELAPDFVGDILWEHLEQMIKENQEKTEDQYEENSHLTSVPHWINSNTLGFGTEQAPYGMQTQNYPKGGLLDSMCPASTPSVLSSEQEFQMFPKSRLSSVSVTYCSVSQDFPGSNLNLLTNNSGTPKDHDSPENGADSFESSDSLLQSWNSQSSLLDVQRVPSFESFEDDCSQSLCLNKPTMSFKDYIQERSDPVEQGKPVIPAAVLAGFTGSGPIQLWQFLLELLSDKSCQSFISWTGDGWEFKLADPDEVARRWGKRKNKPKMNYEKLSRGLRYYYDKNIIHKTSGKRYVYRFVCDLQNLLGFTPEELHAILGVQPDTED
Conditions: protein: recombinant; tags: N-terminal GST; dsDNA, one strand shown. The method, boiled down: as §1

The next assay concerns the target T9, SPDEF (Homo sapiens, UniProt O95238 1-335).
T9 sequence: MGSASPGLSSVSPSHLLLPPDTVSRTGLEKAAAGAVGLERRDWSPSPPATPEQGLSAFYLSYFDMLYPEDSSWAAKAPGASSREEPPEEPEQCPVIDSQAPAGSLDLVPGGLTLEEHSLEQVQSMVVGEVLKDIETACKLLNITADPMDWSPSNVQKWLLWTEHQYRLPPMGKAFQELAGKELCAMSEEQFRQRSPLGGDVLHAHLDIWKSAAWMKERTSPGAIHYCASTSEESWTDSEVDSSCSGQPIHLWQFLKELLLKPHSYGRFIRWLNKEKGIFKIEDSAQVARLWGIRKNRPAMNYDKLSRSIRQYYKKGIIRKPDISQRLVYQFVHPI
Conditions: protein: recombinant; tags: N-terminal GST; dsDNA, one strand shown. The method, boiled down:
as §1

Another assay has as its target T10, ETV7 (Homo sapiens, UniProt Q9Y603 1-341).
T10 sequence: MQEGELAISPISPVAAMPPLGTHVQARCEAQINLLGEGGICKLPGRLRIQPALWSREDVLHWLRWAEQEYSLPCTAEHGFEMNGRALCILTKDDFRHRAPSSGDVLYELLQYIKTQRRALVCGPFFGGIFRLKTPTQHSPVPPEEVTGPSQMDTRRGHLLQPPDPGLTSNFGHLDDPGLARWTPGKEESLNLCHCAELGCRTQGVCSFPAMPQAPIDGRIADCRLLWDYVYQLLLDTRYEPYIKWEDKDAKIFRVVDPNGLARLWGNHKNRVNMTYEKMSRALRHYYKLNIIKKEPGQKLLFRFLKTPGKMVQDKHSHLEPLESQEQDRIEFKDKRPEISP
The settings on record: protein: recombinant; tags: N-terminal GST; dsDNA, one strand shown. The method, boiled down: as §1

The target in the next assay is T11, ELF5 (Homo sapiens, UniProt Q9UKW6-2 1-255).
T11 sequence: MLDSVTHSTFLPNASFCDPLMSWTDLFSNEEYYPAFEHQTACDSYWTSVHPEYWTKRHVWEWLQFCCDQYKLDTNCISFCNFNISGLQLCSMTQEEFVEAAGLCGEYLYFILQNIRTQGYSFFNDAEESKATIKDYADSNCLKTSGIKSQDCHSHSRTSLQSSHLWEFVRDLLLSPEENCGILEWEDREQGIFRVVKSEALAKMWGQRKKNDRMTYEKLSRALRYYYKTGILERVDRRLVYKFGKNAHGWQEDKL
Conditions: protein: recombinant; tags: N-terminal GST; dsDNA, one strand shown. The method, boiled down: as §1

The target of a further assay is T12, ETV3 (Homo sapiens, UniProt P41162-2 1-143).
T12 sequence: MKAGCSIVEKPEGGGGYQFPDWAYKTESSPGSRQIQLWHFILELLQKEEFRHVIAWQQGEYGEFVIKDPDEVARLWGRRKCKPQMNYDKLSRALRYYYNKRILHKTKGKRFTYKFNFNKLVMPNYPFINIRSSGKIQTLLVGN
Conditions: protein: recombinant; tags: N-terminal GST; dsDNA, one strand shown. Summed up:
as §1

The target of the next assay is ETV6 (Homo sapiens, UniProt P41212 1-452). The settings on record: protein: recombinant; tags: N-terminal GST; dsDNA, one strand shown. The method, boiled down:
as §1

Sequence of HSF1 (Q00613 whole entry): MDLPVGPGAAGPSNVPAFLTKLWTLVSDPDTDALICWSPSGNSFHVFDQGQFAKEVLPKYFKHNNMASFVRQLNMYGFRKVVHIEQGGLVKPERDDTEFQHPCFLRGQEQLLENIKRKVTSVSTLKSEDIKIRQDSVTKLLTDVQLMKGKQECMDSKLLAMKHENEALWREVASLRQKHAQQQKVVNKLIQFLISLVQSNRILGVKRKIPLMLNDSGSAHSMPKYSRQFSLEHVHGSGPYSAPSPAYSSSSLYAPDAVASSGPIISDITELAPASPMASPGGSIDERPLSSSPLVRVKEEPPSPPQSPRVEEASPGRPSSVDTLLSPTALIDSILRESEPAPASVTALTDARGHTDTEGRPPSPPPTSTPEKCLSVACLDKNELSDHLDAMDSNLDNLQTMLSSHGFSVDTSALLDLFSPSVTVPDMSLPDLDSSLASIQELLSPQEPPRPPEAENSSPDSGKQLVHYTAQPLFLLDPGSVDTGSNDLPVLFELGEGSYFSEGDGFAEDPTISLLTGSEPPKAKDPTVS
Sequence of CRX (O43186 whole entry): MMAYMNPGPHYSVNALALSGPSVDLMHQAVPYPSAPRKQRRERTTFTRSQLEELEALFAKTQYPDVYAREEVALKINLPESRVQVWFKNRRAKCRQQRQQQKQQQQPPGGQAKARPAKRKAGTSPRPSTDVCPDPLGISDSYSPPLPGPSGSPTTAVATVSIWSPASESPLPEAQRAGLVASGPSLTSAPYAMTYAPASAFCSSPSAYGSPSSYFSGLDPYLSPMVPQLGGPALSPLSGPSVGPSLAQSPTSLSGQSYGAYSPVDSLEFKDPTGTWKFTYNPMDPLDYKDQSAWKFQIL
Sequence of ETV6 (P41212 whole entry): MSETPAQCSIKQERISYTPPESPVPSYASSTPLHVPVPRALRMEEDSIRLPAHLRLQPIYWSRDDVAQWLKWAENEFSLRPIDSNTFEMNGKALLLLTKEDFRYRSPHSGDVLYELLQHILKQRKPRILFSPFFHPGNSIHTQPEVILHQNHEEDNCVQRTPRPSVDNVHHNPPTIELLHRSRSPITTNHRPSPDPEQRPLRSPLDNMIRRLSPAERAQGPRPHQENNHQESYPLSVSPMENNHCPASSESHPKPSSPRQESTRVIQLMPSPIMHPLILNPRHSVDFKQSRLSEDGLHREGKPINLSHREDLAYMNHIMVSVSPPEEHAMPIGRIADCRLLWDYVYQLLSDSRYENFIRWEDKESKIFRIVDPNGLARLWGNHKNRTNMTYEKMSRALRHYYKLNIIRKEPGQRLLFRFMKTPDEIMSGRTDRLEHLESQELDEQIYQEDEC

As for AACTTA, the binding signal is 1.2 fold enrichment (6-mer frequency, TF over GST control) in the assay with FEV; 1.23 fold enrichment (6-mer frequency, TF over GST control) in the assay with ETV5; 1.41 fold enrichment (6-mer frequency, TF over GST control) with HSF1; 1.27 fold enrichment (6-mer frequency, TF over GST control) in the assay with SPIC; 1.19 fold enrichment (6-mer frequency, TF over GST control) in the assay with ELF4; 1.22 fold enrichment (6-mer frequency, TF over GST control) with ELK4. For the same sequence, the binding signal in the assay with ETV2 was 1.08 fold enrichment (6-mer frequency, TF over GST control); with ELF3, 1.12 fold enrichment (6-mer frequency, TF over GST control); with CRX, 1.72 fold enrichment (6-mer frequency, TF over GST control); with ETV1 it was 1.22 fold enrichment (6-mer frequency, TF over GST control); with ERF, 1.29 fold enrichment (6-mer frequency, TF over GST control); in the assay with ETV3L, 1.14 fold enrichment (6-mer frequency, TF over GST control). For the same sequence, the binding signal was 1.22 fold enrichment (6-mer frequency, TF over GST control) in the assay with ETS2; 1.16 fold enrichment (6-mer frequency, TF over GST control) with SPDEF; 1.14 fold enrichment (6-mer frequency, TF over GST control) in the assay with ETV7; 1.25 fold enrichment (6-mer frequency, TF over GST control) in the assay with ELF5; 1.14 fold enrichment (6-mer frequency, TF over GST control) with ETV3; 1.32 fold enrichment (6-mer frequency, TF over GST control) with ETV6.
